The text below walks through data of PubChem BioAssay (Tox21).

Activity calls are given as the source filed them. Where a call stands in place of a potency, no number is given. The call rests on the fitted dose curve; in most records, active means well fitted activation curve with a large enough effect in the repeat runs; inconclusive means weak or mixed curves; inactive means flat fitted curve, though single readings scatter.
Potency means the concentration at half of the fitted maximal effect.

Sequence of KiSS-1 receptor (Homo sapiens) (Q969F8 whole entry, looked up): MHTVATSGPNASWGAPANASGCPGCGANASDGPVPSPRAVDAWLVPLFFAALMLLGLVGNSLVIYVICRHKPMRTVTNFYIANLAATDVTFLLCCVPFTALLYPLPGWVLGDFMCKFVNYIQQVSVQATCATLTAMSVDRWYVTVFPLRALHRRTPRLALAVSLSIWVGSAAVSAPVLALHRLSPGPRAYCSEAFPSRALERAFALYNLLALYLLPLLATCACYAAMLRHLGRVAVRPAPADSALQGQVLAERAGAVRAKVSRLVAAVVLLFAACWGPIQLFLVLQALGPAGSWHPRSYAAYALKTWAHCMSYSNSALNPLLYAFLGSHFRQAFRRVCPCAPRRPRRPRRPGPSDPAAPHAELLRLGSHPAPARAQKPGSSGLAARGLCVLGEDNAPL

The assay addresses KiSS-1 receptor (Homo sapiens) (UniProt Q969F8). Briefly: Human kisspeptin (KISS1R) small molecule agonists, calcium flux assay in KISS1R-HEK293 cells (AID 1920064). The settings on record: KISS1R-HEK293, calcium flux fluorescence, agonist; series mostly up to 76.8 µM. An excerpt:
National Center for Advancing Translational Sciences [NCATS]
Division of Preclinical Innovation [DPI]
U.S. Environmental Protection Agency [EPA]
National Institutes of Environmental Health Sciences [NIEHS]
National Toxicology Program [NTP]
U.S. Food and Drug Administration [FDA]
Kisspeptin and its receptor KISS1R play key roles in mammalian reproduction due to their involvement in the onset of puberty and control of the hypothalamic-pituitary-gonadal axis such as regulates GnRH release from the hypothalamus. The kisspeptin/KISS1R system also plays a direct role in peripheral organs (including the ovary, testis, uterus, and placenta) and is implicated in reproductive diseases such as miscarriage and polycystic ovary syndrome (PCOS). Abnormal KISS1R activity is associated with abnormal puberty, infertility, endometriosis, and hormone-dependent tumors. The KISS1 receptor (KISS1R, also called GPR54), a G-protein-coupled receptor (GPCR), acts (through phospholipase C) to increase intracellular inositol trisphosphate and then release intracellular calcium stores. Cell-based KISS1R-HEK293 assay is using HEK293 cells that have been genetically engineered to express the human KISS1R, which activity can be measured by calcium signaling. A compound/drug can activate (agonist) KISS1R that can be monitored by levels of intracellular calcium.
KISS1R-HEK293 cells developed by Codex Corp contain human KISS1R gene, which was stably integrated into HEK 293 cells. The compound activation can be detected by fluorescence intensity via calcium flux assay. This cell line has been used to screen the Tox21 10K compound library to identify agonists of KISS1R.
KISS1R-Hek293 cells were dispensed at 1500 cells/4uL/well in 1536-well black wall/clear bottom plates using a multidrop dispenser. After the assay plates were incubated at a 37 C/5% CO2 incubator for 18 hours, 4 microL of Calcium Dye Solution was added to each well. The plates were incubated at 37 C for 1 hour. And then 23 nL of compounds dissolved in DMSO, positive controls, or DMSO only was transferred to the assay plate by a pin tool station. The fluorescence intensity in the plates was measured using FDSS 7000EX kinetic plate reader with a filter set of Ex/Em=480/540 for 3 min at 1 sec intervals. Each test compound was measured at 15 concentrations and in triplicates.
(Calcium flux is commonly read through the fluorescence of an indicator in the cells.)
On to `CN1CCc2cc3c(cc2C1O)OCO3` (stereo not given), for which the Potency result was “inactive”.

In the case of `O=C(Nc1ccc(F)cc1F)c1cccnc1Oc1cccc(C(F)(F)F)c1`, the Potency entry was “inactive”.

As for `CC[C@H]1C[C@@H]2C[C@H]3c4[nH]c5ccc(OC)cc5c4CCN(C2)[C@@H]13`, the Potency entry was “inactive”.

In the case of `O=C(O)c1ccccc1C(=O)Nc1cccc2ccccc12`, the Potency result was “inactive”.

`CNC(=O)Oc1ccc(N(C)C)c(C)c1`: the Potency result was “inactive”.

As to `C[C@@H]1CC2=CC(=O)CC[C@@H]2[C@H]2CC[C@@]3(C)[C@@H](CC[C@]3(C)O)[C@@H]21`, the Potency entry is “inactive”.

On to `COc1ccccc1N1CCNCC1`, for which the Potency entry was “inactive”.

`CC(CCc1ccccc1)NC(C)C(O)c1ccc(O)cc1` (stereo not given): the Potency result is “inactive”.

On to `C[N+]1(C)[C@@H]2CC[C@H]1CC(OC(=O)C(CO)c1ccccc1)C2` (stereo not given in full), for which the Potency entry is “inactive”.

Regarding `CC(O)(CS(=O)(=O)c1ccc(F)cc1)C(=O)Nc1ccc(C#N)c(C(F)(F)F)c1` (stereo not given), the Potency result is “inactive”.

Turning to `CC(C)N(Cc1ccccc1)C(=O)C(C)(C)C`, the Potency entry was “inactive”.

With `Cc1c([N+](=O)[O-])c(C)c([N+](=O)[O-])c(C(C)(C)C)c1[N+](=O)[O-]`, the Potency result is “inactive”.

In the case of `COP(N)(=S)Oc1ccccc1C(=O)OC(C)C` (stereo not given), the Potency entry is “inactive”.

With `CCCC[N+](CCCC)(CCCC)CCCC`, the Potency result is “inactive”.

On to `O=[N+]([O-])c1cccc2cccc([N+](=O)[O-])c12`, for which the Potency entry is “inactive”.

On to `O=NN(CCO)CCO`, for which the Potency entry is “inactive”.

As to `CCOP(=S)(OCC)OC(Cl)C(Cl)(Cl)Cl` (stereo not given), the Potency result is “inactive”.

For `CCC(C)c1cc(C(C)(C)C)cc(-n2nc3ccccc3n2)c1O` (stereo not given), the Potency result is “inactive”.

As for `CC(C)(O)c1cnn2c(-c3ccc(F)c(-c4c(F)cccc4C#N)c3)cnc2n1`, the Potency result was “inactive”.

As to `CC(C)CC(C)N` (stereo not given), the Potency entry was “inactive”.

Regarding `CN(C)S(=O)(=O)N(SC(F)(Cl)Cl)c1ccccc1`, the Potency was 54.9 µM (active).

As to `N#Cc1cc(I)c(O)c(I)c1`, the Potency entry was “inactive”.

Turning to `CCCCC/C=C\C/C=C\C/C=C\C/C=C\CCCC(=O)NCC(=O)O`, the Potency result is “inactive”.

For the compound `Clc1ccc(C2(Cn3cncn3)CC(Br)CO2)c(Cl)c1` (stereo not given), the Potency result was “inactive”.

As for `CCOC(=O)CCl`, the Potency result is “inactive”.

`O=S(=O)(O)C(F)(F)C(F)(F)C(F)(F)C(F)(F)F`: the Potency result is “inactive”.

For the compound `Clc1ccccc1-c1ccccc1Cl`, the Potency entry was “inactive”.

In the case of `C=C(C)[C@H]1CN[C@H](C(=O)O)[C@H]1CC(=O)O`, the Potency entry is “inactive”.

Turning to `CS(=O)(=O)c1cc(C(F)(F)F)ccc1C(=O)c1cnoc1C1CC1`, the Potency entry was “inactive”.

`CC1(C)CN=C(NN=C(/C=C/c2ccc(C(F)(F)F)cc2)/C=C/c2ccc(C(F)(F)F)cc2)NC1`: the Potency result was “inactive”.

In the case of `Cc1cc(C(C)(C)c2ccc(O)c(C)c2)ccc1O`, the Potency result is “inactive”.

With `COc1ccc(C(c2ccc(OC)cc2)C(Cl)(Cl)Cl)cc1`, the Potency entry was “inactive”.

As to `O=C(CCl)Nc1ccccc1`, the Potency entry was “inactive”.

For the compound `c1ccc(C2CC2)c(OCC2=NCCN2)c1`, the Potency entry was “inactive”.

As to `CNP(=O)(OC)Oc1ccc(C(C)(C)C)cc1Cl` (stereo not given), the Potency result was “inactive”.

Consider `CC(c1ccc(O)cc1)(c1ccc(O)cc1)c1ccc(O)cc1`, for which the Potency entry is “inactive”.

In the case of `C#C[C@]1(O)CC[C@H]2[C@@H]3CCC4=CC(=O)CCC4=C3C=C[C@@]21CC`, the Potency result is “inactive”.

With `c1cc[n+]2c(c1)-c1cccc[n+]1CC2`, the Potency entry is “inactive”.

As to `CN(N=O)c1ccc([N+](=O)[O-])cc1`, the Potency entry is “inactive”.

In the case of `OC(Cn1cncn1)(c1ccc(F)cc1)c1ccccc1F` (stereo not given), the Potency entry is “inactive”.
